This is part of a sample that, as a whole, favours compounds with a hit. Of some 83,000 tested, about 20% had one in any assay.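 In brief: 96-well plates, 48 h treatment, single concentration, percent growth endpoint.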 A number with no mark means an inactive call. Activity calls are given as the source filed them.
These compounds were tested on NCI-H322M lung (assay: NCI-60 one-dose screen, 48 h (100 = growth as untreated, 0 = no growth, -100 = all killed)). Conditions: 10 µM unless noted.
Experimental: Growth inhibition of the NCI-H322M human Non-Small Cell Lung tumor cell line is measured as a screen for anti-cancer activity. Cells are grown in 96 well plates and exposed to the test compound for 48 hours. Compounds are tested at a single concentration, which is 10^-5 M for most compounds. The reported endpoint is percent growth (GI% or GIPRCNT), where numbers from 0 - 100% represent growth inhibition, and numbers from -100% - 0 represent cell death. For example, a value of 40 represents 60% growth inhibition. A value of 0 means no net growth occurred over the course of the experiment. A value of -40 indicates 40% of cells at the beginning of the experiment died by the end of the experiment. A value of -100 means all cells are dead at the end of the experiment.
NCI-60 Human Tumor Cell Lines Screen was performed using the standard one-dose NCI protocol, which is described in more detail at https://dtp.cancer.gov/discovery_development/nci-60/default.htm.
Compounds with GIPRCNT values below 10 were considered active. Activity score was based on GIPRCNT using the following formula: […]
Score is 0 for GIPRCNT values of 100 or above, 50 for GIPRCNT values of 0, and 100 for GIPRCNT values of -100.

SMILES	growth
CC(=O)Nc1nc2c(c(N)c1C#N)C(c1cccc(Cl)c1)C1=C(CCCC1=O)N2c1sc2c(c1C#N)CCCC2 (stereo not given)	93.3%
COC(=O)c1oc2c(C(=O)/C=C/c3ccc(OC)cc3)c(OCCCN3CCCCC3)ccc2c1C	17.8%
O=c1c2ccccc2oc2ccc(OCCCCCN3CCCCCC3)cc12	85.9%
Nc1n[nH]c2cccc(C#Cc3cccc(NC(=O)c4cc(N5CCOCC5)cc(C(F)(F)F)c4)c3)c12	55.2%
N#CCNc1ccc(C(=O)O)cc1	114%
N#Cc1ccc(N2Cc3cc(Cl)ccc3OC3=C2C(=O)N(Cc2ccc(F)cc2)C3=O)cc1	96.3%
Cc1cnc(SCc2ccc(Cl)cc2Cl)nc1Nc1ccc(Cl)c(Cl)c1	82%
CC(=O)Nc1ccc2c(c1)Cc1cc(F)ccc1-2	86.9%
CC1CCCN(CCCCCOc2ccc3oc4ccc(Cl)cc4c(=O)c3c2)C1 (stereo not given)	84.4%
Nc1c(C(=O)c2ccccc2)sc2nc(-c3cc4ccccc4o3)cc(-c3ccc(Cl)cc3)c12	87%
CCCCC(=O)Nc1c(C(=O)Nc2ccccc2)sc2nc3c(cc12)C(OC(=O)CCCC)CCC3 (stereo not given)	113%
C[C@]12CC[C@@H]3c4ccc(O)cc4CC[C@H]3[C@@H]1C[C@H](O)C2	89.5%
CCCCN(CCCC)CC(CN(CC)CC)OC(=O)Nc1ccccc1 (stereo not given)	85%
NC[C@@H]1CCN(c2cc3c(cc2F)c(=O)n(N)c(=O)n3Cc2ccc(-c3ccccc3)cc2)C1	96.8%
CC(=O)OCC1OC(OC2C(COC(C)=O)OC(OCCC[S-])C(OC(C)=O)C2OC(C)=O)C(OC(C)=O)C(OC(C)=O)C1OC(C)=O.[Au+].c1ccc(CN2[CH-]N(Cc3ccccc3)C(c3ccccc3)=C2c2ccccc2)cc1 (stereo not given)	52%
C=C(C)[C@@H]1CC[C@]2(C(=O)O)CC[C@]3(C)[C@H](CC[C@@H]4[C@@]5(C)C[C@@H](CC#Cc6ccccc6)C(=O)C(C)(C)[C@@H]5CC[C@]43C)[C@@H]12	31.9%
COc1ccccc1-c1ccc2nc(NC(=O)Nc3cc(C(F)(F)F)cc(C(F)(F)F)c3)sc2c1	15.3%
Nc1cccc(C(=O)Nc2ccc3c(O)c(N=Nc4ccc(N=Nc5ccc(S(=O)(=O)O)cc5)cc4)c(S(=O)(=O)O)cc3c2)c1	94.5%
COc1ccc(NC(=O)c2sc3nc(C)c(C(C)=O)cc3c2N)cc1	95.5%
COc1cc(-c2csc(NC(=O)Nc3ccc(C(F)(F)F)cc3)n2)cc(OC)c1OC	33.5%

SMILES	growth
O=C(N/N=C/C[C@@H]1[C@@H](/C=C/[C@@H](O)COc2cccc(Cl)c2)[C@H](O)C[C@@H]1O)c1ccncc1	101%
C=C1C(=O)O[C@H]2[C@H]1CC/C(C=Nc1c(N)cc(C(F)(F)F)cc1Br)=C\CC[C@@]1(C)O[C@@H]21	77.8%
C=C1C(=O)O[C@H]2[C@H]1CC/C(COC(=O)CCC(=O)OC/C1=C/CC[C@@]3(C)O[C@H]3[C@H]3OC(=O)C(=C)[C@@H]3CC1)=C\CC[C@@]1(C)O[C@@H]21	96.1%
O=C1CC23OC4ON=C(Br)C4C2C(O)c2ccccc2N13 (stereo not given)	96.8%
CCOC(=O)NC(Cc1ccccc1)c1ccccc1 (stereo not given)	114%
CCOC(=O)c1cnn(-c2nc(-c3ccc(F)cc3)c(C#N)c(N3CCOCC3)n2)c1N	105%
Cc1cc(NC(=O)CNc2nc(Oc3ccc(F)cc3)nc(-c3ccc(F)cc3)n2)ccc1Cl	98.7%
CN(C)c1ccc(-c2ccc3[nH]c(=O)nc(-c4ccc(F)cc4)c3c2)cn1	68.2%
COc1ccccc1C(=O)/C=C/c1cc2cccc(OC)c2[nH]c1=O	8.09% (active)
O=C1CCC23OC(C(O)c4ccccc4N12)C1C(Br)=NOC13 (stereo not given)	107%
Cc1nn(-c2ccc(-c3ccc(OC(F)(F)F)cc3)cc2)c2nc(-c3ccccc3)nc(N)c12	86.4%
CCOCc1nc2ccccc2c(=O)[nH]1	100%
NS(=O)(=O)c1ccc(-n2ncc(NC(=O)Nc3ccc(S(=O)(=O)Nc4nccs4)cc3)c2-c2ccccc2)cc1	106%
Cc1cccc(C)c1Nc1nnc(-c2ccc(F)cc2)o1	93.4%
COc1ccc2c(c1)C1(C(=O)N2)C(C#N)=C(c2ccccc2)Nc2c1c(-c1ccccc1)nn2-c1ccccc1 (stereo not given)	60.4%
COc1ccc(Cc2nc(C#N)c(N3CCN(c4ccc(F)cc4)CC3)o2)cc1	99.5%
O=C(/C(=C/c1ccc([N+](=O)[O-])cc1)SCc1ccccc1)c1ccc(Cl)cc1	105%
OCCNc1nc(NCCO)nc(Nc2ccc(C3=NN(c4cc(Cl)cc(Cl)c4)C(c4ccccc4)C3)cc2)n1 (stereo not given)	57.6%
COC(=O)/C=C1\SC(=Nc2ccc(C(F)(F)F)cc2)N(CCc2c[nH]c3ccccc23)C1=O	-11% (active)
Nc1ccc(C2=NN(C(=O)c3cc(-c4ccc(Cl)cc4)nc4ccccc34)C(c3ccc(Cl)cc3)C2)cc1 (stereo not given)	45.2%

— PubChem BioAssay (NCI)
